Laboratory results: PubChem BioAssay (NCATS)
Records with an inconclusive call do not appear. Where a call stands in place of a potency, no number is given. The source made the active and inactive calls. Calls follow the shape of the dose curve; as a rule, active = well fitted inhibition curve with a large enough effect; inconclusive = small, poorly fitted or top-dose-only effect; inactive = no such curve, though single readings can be large or run the other way.

Biological target: Cytochrome P450 3A4 (Homo sapiens) (UniProt P08684)
Sequence (P08684 whole entry, looked up): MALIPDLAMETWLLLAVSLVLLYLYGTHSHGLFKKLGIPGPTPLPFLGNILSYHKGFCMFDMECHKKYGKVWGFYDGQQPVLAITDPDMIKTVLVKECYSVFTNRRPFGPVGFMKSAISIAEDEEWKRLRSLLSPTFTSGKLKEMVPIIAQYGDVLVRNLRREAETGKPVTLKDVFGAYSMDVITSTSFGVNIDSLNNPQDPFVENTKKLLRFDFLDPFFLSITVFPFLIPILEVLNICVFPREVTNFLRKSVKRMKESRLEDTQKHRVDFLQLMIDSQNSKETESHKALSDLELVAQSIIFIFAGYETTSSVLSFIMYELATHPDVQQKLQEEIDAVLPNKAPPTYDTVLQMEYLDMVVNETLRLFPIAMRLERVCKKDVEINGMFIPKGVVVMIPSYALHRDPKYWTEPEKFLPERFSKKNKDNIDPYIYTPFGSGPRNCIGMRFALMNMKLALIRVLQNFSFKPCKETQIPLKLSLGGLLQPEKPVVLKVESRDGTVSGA
Test: qHTS Assay for Inhibitors and Substrates of Cytochrome P450 3A4 (AID 884); also: nearly all actives have a fitted effect of over 50% in size
Details: recombinant CYP3A4, Luciferin-PPXE luminescence; series mostly up to 57.1 µM
Procedure: NIH Molecular Libraries Screening Centers Network [MLSCN]
NIH Chemical Genomics Center [NCGC]
The P450 gene superfamily is involved in the metabolism and clearance of xenobiotics. This assay used human CYP3A4 to measure the dealkylation of luciferin-6' phenylpiperazinylyl (Luciferin-PPXE; […]) to luciferin. The luciferin is then measured by luminescence after the addition of a luciferase detection reagent. Luciferin-PPXE concentration in the assay was equal to its KM for CYP3A4. Inhibitors and some substrates limit the production of luciferin, and decrease measured luminescence.
NCGC Assay Protocol Summary:
Two uL of enzyme and substrate mix (final concentrations: 20nM CYP3A4, 25uM Luciferin-PPXE, 200mM KPO4) were dispensed into a white, solid bottom 1536-well microtiter plate. 23nL of compound was transferred by a pin tool. The plate was incubated at RT for 10 min. Two uL of an NADPH regeneration solution (Promega supplied reagent) was dispensed and the reaction was allowed to continue for 60 min at RT. Then the reaction was stopped by reconstituted luciferin detection buffer. After another 20 min of incubation the plate was read on the ViewLux (Perkin Elmer) at 60 sec exposure and 2x2 binning. This protocol was carried out with Promega-Glo reagents and further information can be found at http://www.promega.com/tbs/tb325/tb325.pdf. Data were normalized to the to AC100 inhibition (57 uM ketoconazole).
Keywords: P450, CYP3A4, Luciferase, MLSMR, MLSCN, NIH Roadmap, qHTS, NCGC
Potency is read from the fitted curve at half-maximal effect.

Question: `ClC(Br)Br` was tested. Which Potency did it give?
Answer: inactive

Question: For `O=[N+]([O-])/C=C/c1ccccc1`, which Potency is on record?
Answer: inactive

Question: For `Cc1ccc([N+](=O)[O-])cc1`, which Potency is on record?
Answer: inactive

Question: For `c1ccc(N=NNc2ccccc2)cc1`, which Potency is on record?
Answer: inactive

Question: For `CC(C)(OOC(C)(C)c1ccccc1)c1ccccc1`, which Potency is on record?
Answer: inactive

Question: `Nn1cnnc1` was tested. Which Potency did it give?
Answer: inactive

Question: How did the Potency turn out when `c1ccc(Nc2ccc(Nc3ccccc3)cc2)cc1` was run?
Answer: inactive

Question: With `Cc1ccc(N)cc1N` as the compound, how does the Potency read?
Answer: inactive

Question: How did the Potency turn out when `O=[N+]([O-])c1ccccc1-c1ccccc1` was run?
Answer: inactive

Question: How did the Potency turn out when `c1cncc(CNc2cc(-c3ccc4c(c3)OCO4)ncn2)c1` was run?
Answer: 0.794 µM (active)

Question: `O=C(O)C(Br)CBr` (stereo not given) was tested. Which Potency did it give?
Answer: inactive

Question: Which Potency does the source give for `FC(Cl)(Cl)Cl` here?
Answer: inactive

Question: With `Clc1cccc(Cl)c1` as the compound, how does the Potency read?
Answer: inactive

Question: Which Potency does the source give for `CCN(CC)N=O` here?
Answer: inactive

Question: Which Potency does the source give for `Nc1ccc(Cc2ccc(N)c(Cl)c2)cc1Cl` here?
Answer: 5.01 µM (active)

Question: `C/C=C/C=O` was tested. Which Potency did it give?
Answer: inactive

Question: How did the Potency turn out when `ClCc1ccccc1` was run?
Answer: inactive

Question: How did the Potency turn out when `c1ccoc1` was run?
Answer: inactive

Question: For `Cl/C=C/CCl`, which Potency is on record?
Answer: inactive

Question: Which Potency does the source give for `O=Cc1ccc(Cl)cc1Cl` here?
Answer: inactive

Question: How did the Potency turn out when `C#CCN[C@@H](C)Cc1ccccc1` was run?
Answer: inactive

Question: How did the Potency turn out when `O=C(Cl)OCc1ccccc1` was run?
Answer: inactive

Question: With `C=CCOCC1CO1` (stereo not given) as the compound, how does the Potency read?
Answer: inactive

Question: With `[N-]=[N+]=[N-]` as the compound, how does the Potency read?
Answer: inactive

Question: Which Potency does the source give for `O=[N+]([O-])c1cccc(O)c1` here?
Answer: inactive

Question: For `ClCCCCl`, which Potency is on record?
Answer: inactive

Question: How did the Potency turn out when `CCCBr` was run?
Answer: inactive

Question: How did the Potency turn out when `CCCCCCCCCCCOC(=O)c1ccccc1C(=O)OCCCCCCCCCCC` was run?
Answer: inactive

Question: With `ClCCBr` as the compound, how does the Potency read?
Answer: inactive

Question: Which Potency does the source give for `C(CCOCC1CO1)COCC1CO1` (stereo not given) here?
Answer: inactive

Question: With `CCCCCc1cc(O)cc(O)c1` as the compound, how does the Potency read?
Answer: 12.6 µM (active)

Question: `C=CC(=O)OCCO` was tested. Which Potency did it give?
Answer: inactive

Question: How did the Potency turn out when `O=[N+]([O-])c1ccc(Cl)c(Cl)c1Cl` was run?
Answer: inactive

Question: With `C=CCc1cc(OC)c2c(c1)OCO2` as the compound, how does the Potency read?
Answer: 10 µM (active)

Question: With `Cc1ccc(N)cc1C` as the compound, how does the Potency read?
Answer: inactive

Question: With `C[C@@H]1Cc2cc3c(cc2C(c2ccc(N)cc2)=NN1)OCO3` as the compound, how does the Potency read?
Answer: 2.51 µM (active)

Question: `Nc1ncc([N+](=O)[O-])s1` was tested. Which Potency did it give?
Answer: inactive

Question: `Clc1cccc2ccccc12` was tested. Which Potency did it give?
Answer: inactive

Question: With `Clc1ccccc1` as the compound, how does the Potency read?
Answer: inactive

Question: `COC(=O)c1ccccc1N` was tested. Which Potency did it give?
Answer: inactive
